From PubChem BioAssay (NCI)
Compounds without any hit were thinned out: in the full panel of roughly 79,000, 15% have a hit. Unmarked numbers belong to inactive results. Active and inactive are the calls of the source. Rule as the data show it: active = growth inhibition above about 70%; inactive = the rest.

Key:
[1] = NCI Yeast Anticancer Drug Screen. Data for the rad50 strain (AID 155);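 also: 0% = growth of vehicle-only cultures of the same strain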; conditions: S. cerevisiae rad50 strain growth inhibition; at 50.0 µM; active compounds read high
Summary of the method: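 DNA repair mutant yeast, compound exposure, growth read-out; inhibition is taken relative to vehicle.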

[2] = NCI Yeast Anticancer Drug Screen. Data for the mec2-1 strain (AID 157); conditions: S. cerevisiae mec2-1 strain, at 50.0 µM, active compounds read high
Summary of the method: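 Compounds were applied to mec2-1 yeast cells. Their growth was then compared with that of vehicle-treated cultures to give growth inhibition.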

[3] = NCI Yeast Anticancer Drug Screen. Data for the sgs1 mgt1 strain (AID 161);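 also: 0% = growth of cultures given vehicle only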; conditions: S. cerevisiae sgs1 mgt1 strain, at 50.0 µM, active compounds read high
Summary of the method: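 Percent growth inhibition was derived by comparing compound-exposed mutant yeast with vehicle-exposed cultures. The strain carries alterations in DNA damage repair.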

[4] = NCI Yeast Anticancer Drug Screen. Data for the cln2 rad14 strain (AID 165);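 also: 0% = growth equal to vehicle treated cultures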; conditions: S. cerevisiae cln2 rad14 strain, at 50.0 µM, active compounds read high
Summary of the method: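 Strain: cln2 rad14 yeast, altered in cell cycle control and DNA damage repair. Read-out: growth inhibition vs vehicle.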

[5] = NCI Yeast Anticancer Drug Screen. Data for the bub3 strain (AID 167); conditions: S. cerevisiae bub3 mutant strain, at 50.0 µM, active compounds read high
Summary of the method: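 In this screen, a yeast mutant lacking normal mitotic checkpoint function is challenged with compound. Relative growth versus vehicle gives the inhibition value.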

[6] = NCI Yeast Anticancer Drug Screen. Data for the mlh1 rad18 strain (AID 175); conditions: S. cerevisiae mlh1 rad18 strain growth inhibition; at 50.0 µM; active compounds read high
Summary of the method: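 A repair-deficient yeast strain is exposed to test compound, and growth is scored relative to vehicle-treated controls.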

CCOC(=O)[C@H]1C(CC)=NOC1C (some centres not stated)
growth inhibition [1]: 9.95% | growth inhibition [2]: 13.2% | growth inhibition [3]: 2.9% | growth inhibition [4]: -27.5% | growth inhibition [5]: 4.25% | growth inhibition [6]: 2.4%

CC(C)C(Nc1ncnc2nc[nH]c12)C(=O)O (configuration not stated)
growth inhibition [1]: -25.6% | growth inhibition [2]: -15.2% | growth inhibition [3]: -6.65% | growth inhibition [4]: -35.2% | growth inhibition [5]: -23.2% | growth inhibition [6]: -16.9%

C[n+]1c(/C=C/C=C/c2ccccc2)oc2ccccc21
growth inhibition [1]: -38.3% | growth inhibition [2]: -2.25% | growth inhibition [3]: -22.6% | growth inhibition [4]: -11.2% | growth inhibition [5]: 5.8% | growth inhibition [6]: 9.7%

COc1cc(C=Nc2ccc(N3CCOCC3)cc2)ccc1O
growth inhibition [1]: -1.1% | growth inhibition [2]: -3.45% | growth inhibition [3]: -8.45% | growth inhibition [4]: -18.6% | growth inhibition [5]: 12.6% | growth inhibition [6]: -1.25%

CC(=O)Nc1ccc(S(=O)(=O)N/N=C/c2ccco2)cc1
growth inhibition [1]: 23.1% | growth inhibition [2]: 1.2% | growth inhibition [3]: 5.7% | growth inhibition [4]: -30.6% | growth inhibition [5]: 4.1% | growth inhibition [6]: 33.6%

CC(O)CN1CCN(CN(CC(C)O)CC(C)O)CC1 (configuration not stated)
growth inhibition [1]: 0.55% | growth inhibition [2]: 7.25% | growth inhibition [3]: 10.7% | growth inhibition [4]: -2.65% | growth inhibition [5]: 9% | growth inhibition [6]: -16.4%

CCCn1c(C)nc2cc(C(F)(F)F)cc(N)c21
growth inhibition [1]: 14.3% | growth inhibition [2]: 11.4% | growth inhibition [3]: 1.55% | growth inhibition [4]: -35.4% | growth inhibition [5]: 17.9% | growth inhibition [6]: 5.5%

O=c1[nH]c(=O)c2nc3cc(-c4ccc5nc6[nH]c(=O)[nH]c(=O)c6nc5c4)ccc3nc2[nH]1
growth inhibition [1]: 14.2% | growth inhibition [2]: 12.1% | growth inhibition [3]: 12.4% | growth inhibition [4]: 54% | growth inhibition [5]: 2.65% | growth inhibition [6]: 7%

CN(C)CC1C2CCC(C2)C1O (configuration not stated)
growth inhibition [1]: 2.2% | growth inhibition [2]: -20.6% | growth inhibition [3]: -7.7% | growth inhibition [4]: 8% | growth inhibition [5]: -11.7% | growth inhibition [6]: 4.4%

Cc1ccc(S(=O)C(C)C(Cl)c2ccccc2)cc1 (configuration not stated)
growth inhibition [1]: -3.6% | growth inhibition [2]: 0.2% | growth inhibition [3]: 5.6% | growth inhibition [4]: 16.9% | growth inhibition [5]: 11.7% | growth inhibition [6]: 6.9%

O=C(OCCN1CCOCC1)C1C[C@@H](O)CN1C(=O)c1ccc2c(c1)OCO2 (some centres not stated)
growth inhibition [1]: -10.8% | growth inhibition [2]: -5.85% | growth inhibition [3]: 7.7% | growth inhibition [4]: 1.9% | growth inhibition [5]: -14.2% | growth inhibition [6]: 6.25%

CCOC(=O)N1CCN(C(=S)N/N=C(\C)c2cnccn2)CC1
growth inhibition [1]: 99.3% (active) | growth inhibition [2]: 99.5% (active) | growth inhibition [3]: 99.5% (active) | growth inhibition [4]: 99.5% (active) | growth inhibition [5]: 99.5% (active) | growth inhibition [6]: 99.3% (active)

C/C=C(/C)c1ccccc1
growth inhibition [1]: -5.1% | growth inhibition [2]: 1.8% | growth inhibition [3]: -1.1% | growth inhibition [4]: 10.4% | growth inhibition [5]: 4.55% | growth inhibition [6]: 24.6%

c1ccc2c(c1)CCc1c-2n[nH]c1-c1[nH]nc2c1CCc1ccccc1-2
growth inhibition [1]: -12.1% | growth inhibition [2]: -10% | growth inhibition [3]: -1.3% | growth inhibition [4]: -21.9% | growth inhibition [5]: -26.2% | growth inhibition [6]: -5%

CC1OC(OCc2ccc(-c3ccccc3)cc2)CC(N)C1O (configuration not stated)
growth inhibition [1]: -1.9% | growth inhibition [2]: 28.9% | growth inhibition [3]: 24.6% | growth inhibition [4]: -6.85% | growth inhibition [5]: 29.6% | growth inhibition [6]: 2.9%

CC(=O)Oc1ccc(C(C)(C)C)cc1
growth inhibition [1]: 10.7% | growth inhibition [2]: -7.25% | growth inhibition [3]: 1.55% | growth inhibition [4]: -11.7% | growth inhibition [5]: -4.1% | growth inhibition [6]: 5.15%

NC(=O)c1cc[n+](-c2ccc([N+](=O)[O-])cc2[N+](=O)[O-])cc1
growth inhibition [1]: 19.2% | growth inhibition [2]: 0.45% | growth inhibition [3]: 27.2% | growth inhibition [4]: 34.6% | growth inhibition [5]: 19.2% | growth inhibition [6]: 56.5%

CCOC(=O)CN1CN(CCc2ccccc2)CC(C)(C)C1OCC (configuration not stated)
growth inhibition [1]: 37.1% | growth inhibition [2]: 31.6% | growth inhibition [3]: 43.4% | growth inhibition [4]: 20.6% | growth inhibition [5]: 41.2% | growth inhibition [6]: 39.5%

CCOc1ccccc1NC(=O)CC1SC(=Nc2ccc([N+](=O)[O-])cc2)NC1=O (configuration not stated)
growth inhibition [1]: 24.6% | growth inhibition [2]: 20.9% | growth inhibition [3]: 10.3% | growth inhibition [4]: 10.9% | growth inhibition [5]: -13.3% | growth inhibition [6]: -12.8%

CC1CCC2(CC1)NN=c1s/c(=C\c3ccc(O)cc3)c(=O)n1N2 (configuration not stated)
growth inhibition [1]: -9.3% | growth inhibition [2]: -1.7% | growth inhibition [3]: -21.9% | growth inhibition [4]: 8.55% | growth inhibition [5]: -21.2% | growth inhibition [6]: -19.9%

CC(O)C(C)(C)[N+](=O)[O-] (configuration not stated)
growth inhibition [1]: 0.45% | growth inhibition [2]: -1.55% | growth inhibition [3]: -7% | growth inhibition [4]: -4.25% | growth inhibition [5]: 2.8% | growth inhibition [6]: 1.75%

COc1ccc2c(c1O)-c1cccc3c1C(C2)N(CCOCCCl)CC3 (configuration not stated)
growth inhibition [1]: 28.4% | growth inhibition [2]: -12.8% | growth inhibition [3]: -19.9% | growth inhibition [4]: 12.9% | growth inhibition [5]: 3.15% | growth inhibition [6]: -8.85%

Cc1ccc(NC(=O)CCCC(=O)C(C#N)c2ccccc2Cl)cc1C (configuration not stated)
growth inhibition [1]: 0.15% | growth inhibition [2]: -0.95% | growth inhibition [3]: -5.75% | growth inhibition [4]: -22.5% | growth inhibition [5]: -10.1% | growth inhibition [6]: -5.1%

CC(=O)/C(=C/n1c(=S)sc2ccccc21)C(=O)Nc1ccc([N+](=O)[O-])cc1
growth inhibition [1]: 6.4% | growth inhibition [2]: 4.55% | growth inhibition [3]: -2.45% | growth inhibition [4]: -15.8% | growth inhibition [5]: -19.8% | growth inhibition [6]: -8.7%

COc1cc(Br)cc2nc(-c3cccs3)oc12
growth inhibition [1]: -15.3% | growth inhibition [2]: -46.9% | growth inhibition [3]: -62.2% | growth inhibition [4]: -24.6% | growth inhibition [5]: -8.1% | growth inhibition [6]: -32.5%

O=C(Nc1ccccc1)OC1OC(COC(=O)c2ccccc2)C(OC(=O)c2ccccc2)C1OS(=O)(=O)c1ccc([N+](=O)[O-])cc1 (configuration not stated)
growth inhibition [1]: -18.1% | growth inhibition [2]: 0.15% | growth inhibition [3]: -18.2% | growth inhibition [4]: -25.6% | growth inhibition [5]: -13.1% | growth inhibition [6]: -15.8%

CC[N+](C)(CC)CC[N+]1(C)CCCCCCC1
growth inhibition [1]: 12.9% | growth inhibition [2]: 5.45% | growth inhibition [3]: 5.8% | growth inhibition [4]: -40.6% | growth inhibition [5]: 10.4% | growth inhibition [6]: 15.6%

COC1c2ccccc2C(C)(C)c2nc3ccccc3cc21 (configuration not stated)
growth inhibition [1]: -1.05% | growth inhibition [2]: -10% | growth inhibition [3]: -4.6% | growth inhibition [4]: -38% | growth inhibition [5]: 1.6% | growth inhibition [6]: -3.1%

CC1(C)C=C(N2CCCCC2)C(=O)c2ccccc21
growth inhibition [1]: -9.6% | growth inhibition [2]: -2.25% | growth inhibition [3]: -12.2% | growth inhibition [4]: -16.4% | growth inhibition [5]: -9.1% | growth inhibition [6]: 5.15%

CC1CCCc2c(CC3CC(=O)NC(=O)C3)nc(N)nc21 (configuration not stated)
growth inhibition [1]: 6.75% | growth inhibition [2]: 5.25% | growth inhibition [3]: -18.8% | growth inhibition [4]: -7.85% | growth inhibition [5]: -4.7% | growth inhibition [6]: -23.4%

O=C1CSCCO1
growth inhibition [1]: -7.3% | growth inhibition [2]: -27.4% | growth inhibition [3]: -3.6% | growth inhibition [4]: -37% | growth inhibition [5]: 1.05% | growth inhibition [6]: -7%

CC12CCC(O)CC1=CCC1C2CCC2(C)C(C(=O)O)=CCC12 (configuration not stated)
growth inhibition [1]: 1.3% | growth inhibition [2]: 46.5% | growth inhibition [3]: 29.6% | growth inhibition [4]: 21.8% | growth inhibition [5]: 49.1% | growth inhibition [6]: 34.5%

O=C(c1ccccc1)C1Nc2ccccc2CO1 (configuration not stated)
growth inhibition [1]: -5% | growth inhibition [2]: -13.3% | growth inhibition [3]: -13.5% | growth inhibition [4]: -23.4% | growth inhibition [5]: -1.6% | growth inhibition [6]: 28.9%

O=C(Cc1n[nH]c(=S)nc1CC(=O)c1cccnc1)c1cccnc1
growth inhibition [1]: 7.8% | growth inhibition [2]: 12.2% | growth inhibition [3]: 16.1% | growth inhibition [4]: -1% | growth inhibition [5]: 26.8% | growth inhibition [6]: 2.7%

O=Cc1ccc(OC(=O)c2ccccc2)cc1
growth inhibition [1]: -6.35% | growth inhibition [2]: -25.6% | growth inhibition [3]: 13.3% | growth inhibition [4]: -13.3% | growth inhibition [5]: -1.25% | growth inhibition [6]: 3.95%

c1ccc2c(c1)CCC2
growth inhibition [1]: 12.1% | growth inhibition [2]: -10.2% | growth inhibition [3]: -23.1% | growth inhibition [4]: 1.55% | growth inhibition [5]: -18.1% | growth inhibition [6]: -6.6%

Clc1ccc(CCn2ccc3ccccc32)c(Cl)c1
growth inhibition [1]: -12.6% | growth inhibition [2]: -10% | growth inhibition [3]: 0.05% | growth inhibition [4]: 7.2% | growth inhibition [5]: 16.9% | growth inhibition [6]: 4.35%

CCCCCCCCn1c(N)c(C#N)cnc1=S
growth inhibition [1]: -27.9% | growth inhibition [2]: 9.65% | growth inhibition [3]: -3.45% | growth inhibition [4]: -20.2% | growth inhibition [5]: 12% | growth inhibition [6]: 1.2%

Cn1c2ccccc2c(=O)c2c(O)cc3c(c21)CC(C1(C)CO1)O3 (configuration not stated)
growth inhibition [1]: 86.2% (active) | growth inhibition [2]: 79.6% (active) | growth inhibition [3]: 72% (active) | growth inhibition [4]: 80.7% (active) | growth inhibition [5]: 42.5% | growth inhibition [6]: 83.1% (active)

Nc1c(Cl)cc(Cl)cc1C(=O)O
growth inhibition [1]: -5.05% | growth inhibition [2]: -10.5% | growth inhibition [3]: 0.35% | growth inhibition [4]: -28.7% | growth inhibition [5]: -11.2% | growth inhibition [6]: -16.1%

CC(=O)NC1=C(C)C(=O)c2c(nc3n2CCC3OC(=O)c2ccccc2)C1=N (configuration not stated)
growth inhibition [1]: 15% | growth inhibition [2]: -8.3% | growth inhibition [3]: 22% | growth inhibition [4]: 6% | growth inhibition [5]: 26.9% | growth inhibition [6]: -34%

C=CCN=C1NC(=O)C(CC(=O)Nc2cccc(Cl)c2)S1 (configuration not stated)
growth inhibition [1]: -41% | growth inhibition [2]: -25% | growth inhibition [3]: -34.2% | growth inhibition [4]: 6.85% | growth inhibition [5]: -36.5% | growth inhibition [6]: -22.4%
